PubChem BioAssay (Tox21)
Results filed as inconclusive are left out. Activity calls are given as the source filed them. Calls follow the shape of the dose curve; as a rule, active = well fitted curve in the direction sought with a large enough effect in the repeat runs; inconclusive = weak or mixed curves; inactive = no such curve, though single readings can be large; an effect the other way counts as inactive or inconclusive.

Key:
[1] = A CellTox Green Cytotoxicity Assay to monitor cytotoxicity in HepG2 cells - 0 hour (AID 1224882); also: nearly all actives have a fitted effect of over 35% in size
How it was run: (§1)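 Cytotoxicity was tracked as dead-cell DNA fluorescence in HepG2 cells treated with test compounds at 37 C; each time-point value comes from one kinetic series spanning 0, 8, 16, 24, 32 and 40 h.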

[2] = A CellTox Green Cytotoxicity Assay to monitor cytotoxicity in HepG2 cells - 32 hour (AID 1224883); also: nearly all actives have a fitted effect of over 50% in size; also: potency is read from the fitted curve at half-maximal effect
How it was run: as §1

[3] = qHTS RealTime-Glo MT Cell Viability Assay in HepG2 cells - 16 hour (AID 1224885); also: nearly all actives have a fitted effect of over 50% in size
How it was run: (§2)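 Cell number in HepG2 cultures estimated from NanoLuc luminescence generated by metabolic reduction of a prosubstrate by living cells. The homogeneous, nonlytic format allowed repeated reads at 0, 8, 16, 24, 32 and 40 h of compound exposure.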

[4] = qHTS RealTime-Glo MT Cell Viability Assay in HEK293 cells - 24 hour (AID 1224886); also: nearly all actives have a fitted effect of over 50% in size; also: potency is read from the fitted curve at half-maximal effect
How it was run: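 Homogeneous bioluminescent viability format in HEK293 cells (600 cells/well). Following 5 h at 37 C/5% CO2, 23 nL compound was pintooled; the signal was measured repeatedly during 40 h incubation.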

[5] = qHTS RealTime-Glo MT Cell Viability Assay in HepG2 cells - 0 hour (AID 1224889); also: nearly all actives have a fitted effect of over 50% in size
How it was run: as §2

[6] = A CellTox Green Cytotoxicity Assay to monitor cytotoxicity in HepG2 cells - 8 hour (AID 1224890); also: nearly all actives have a fitted effect of over 45% in size
How it was run: as §1

[7] = A CellTox Green Cytotoxicity Assay to monitor cytotoxicity in HEK293 cells - 16 hour (AID 1224888); also: nearly all actives have a fitted effect of over 35% in size
How it was run: (§3)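 Real-time, in one plate: 600 HEK293 cells/well with dead-cell DNA dye, pinned compound after 5 h, 37 C incubation over 40 h; viable cells give no appreciable fluorescence.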

[8] = A CellTox Green Cytotoxicity Assay to monitor cytotoxicity in HEK293 cells - 8 hour (AID 1224884); also: nearly all actives have a fitted effect of over 35% in size
How it was run: as §3

[9] = qHTS RealTime-Glo MT Cell Viability Assay in HEK293 cells - 8 hour (AID 1224887)
How it was run: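 Kinetic, non-lysing viability readout. Seed HEK293 (600/well) with reagent, incubate 5 h at 37 C/5% CO2, pin 23 nL compound in DMSO, incubate at 37 C, read luminescence at 0, 8, 16, 24, 32, 40 h.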

Measured: Potency

CCCCCCCCCCCCCCCC(=O)OC[C@H](O)[C@H]1OC(=O)C(O)=C1O
inactive: [1] | [2] | [3] | [4] | [5] | [6]

O=C1Cc2cc(CCN3CCN(c4nsc5ccccc45)CC3)c(Cl)cc2N1
active: [4] 23.9 µM
inactive: [1] | [5] | [6]

O=CC=C(c1ccccc1)c1ccccc1
inactive: [1] | [2] | [3] | [7] | [6]
active: [4] 17.5 µM

Cc1nc(-c2ccc3c(c2)CCN(CCC2CCC(NC(=O)/C=C/c4ccc(F)cc4)CC2)CC3)no1 (configuration not stated)
inactive: [1] | [2] | [8] | [3] | [7] | [5] | [6]

CN(C/C=C/C#CC(C)(C)C)Cc1cccc2ccccc12
inactive: [1] | [2] | [8] | [3] | [5] | [6]

Cc1ccc(O)c2ncccc12
inactive: [1] | [8] | [3] | [4] | [9] | [7] | [5] | [6]
active: [2] 8.49 µM

C=C(C)C(=O)OCC[N+](C)(C)C
inactive: [1] | [2] | [8] | [3] | [4] | [9] | [7] | [5] | [6]

O=[N+]([O-])c1cc(Cl)c(Cl)c(Cl)c1Cl
inactive: [1] | [8] | [3] | [4] | [9] | [7] | [6]

CC1(C)CCC(C)(C)c2cc(C(=O)Nc3ccc(C(=O)O)cc3)ccc21
inactive: [1] | [3] | [4] | [9] | [7]

O=C1CCCCCN1SSN1CCCCCC1=O
inactive: [1] | [8] | [4] | [9] | [7] | [5] | [6]

CCCCN(CCCC)c1ccc(C(=O)c2ccccc2C(=O)O)c(O)c1
inactive: [1] | [3] | [4] | [9] | [5] | [6]
